The results in this text go back to PubChem BioAssay (EPA / NIEHS).

Test [1] in a line: ATG_CRE_CIS: Attagene CIS-FACTORIAL HepG2 Assay for human cAMP Responsive Element (CRE) binding protein 3 (AID 2282926). The note with it: HepG2 CRE cis-reporter, Attagene multiplexed mRNA; actives raise or lower the signal. Summed up:
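Readout: fluorescently labelled reporter transcripts resolved by capillary electrophoresis after RT-PCR, taken 24 h post-dosing in transfected HepG2. Endogenous transcription factor activity drives each cis-element reporter; gain or loss of signal fitted relative to DMSO control.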

Test [2] deals with CCAAT/enhancer-binding protein beta (Homo sapiens) (UniProt P17676). Nature of the test: ATG_C_EBP_CIS: Attagene CIS-FACTORIAL HepG2 Assay for human CCAAT/Enhancer Binding Protein (C/EBP) beta (AID 2282927). The note with it: HepG2 Attagene cis-factorial transcription factor reporter; actives raise or lower the signal. The essentials: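 HepG2 transiently transfected with multiplexed reporter units under cis-regulatory promoters reporting endogenous C/EBPb activity. After 24 h exposure, reporter mRNA assayed by RT-PCR, fluorescent labelling, HpaI digestion and capillary electrophoresis; bidirectional fitting versus DMSO.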
Chain of CCAAT/enhancer-binding protein beta (Homo sapiens) (P17676 whole entry, looked up): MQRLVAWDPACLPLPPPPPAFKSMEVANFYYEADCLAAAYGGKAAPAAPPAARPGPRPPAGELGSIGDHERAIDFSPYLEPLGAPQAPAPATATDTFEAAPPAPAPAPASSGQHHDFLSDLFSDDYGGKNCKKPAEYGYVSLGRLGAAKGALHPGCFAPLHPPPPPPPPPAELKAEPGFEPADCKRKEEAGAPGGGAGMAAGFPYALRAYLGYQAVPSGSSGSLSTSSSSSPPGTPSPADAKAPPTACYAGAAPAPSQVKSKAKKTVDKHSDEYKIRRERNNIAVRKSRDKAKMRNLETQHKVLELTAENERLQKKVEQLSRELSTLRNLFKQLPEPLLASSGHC

Test [3] can be described thus: ATG_DR4_LXR_CIS: Attagene CIS-FACTORIAL HepG2 Assay for human Liver X Receptor (LXR), DR4 submotif (AID 2282929). The note with it: HepG2 Attagene DR4 cis-reporter, mRNA transcription; actives raise or lower the signal. Summed up:
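HepG2 cells transiently transfected with cis-promoter-driven multiplexed reporter units (DR4 element) were dosed for 24 h. Reporter mRNA was quantified by RT-PCR, fluorescent primer extension, HpaI digestion and capillary electrophoresis; bidirectional fitting versus DMSO baseline.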

Test [4] in a line: ATG_AP_2_CIS: Attagene CIS-FACTORIAL HepG2 Assay for human Activator Protein 2 (AP-2) (AID 2282932). The note with it: HepG2 AP-2 cis-reporter, Attagene transcription factor profiling; actives raise or lower the signal. The essentials:
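Liver-derived HepG2 line, cis-reporter system measuring endogenous factors; 24 h dosing; reporter mRNA detected by fluorescent RT-PCR and capillary electrophoresis.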

Test [5] can be described thus: ATG_BRE_CIS: Attagene CIS-FACTORIAL HepG2 Assay for human Bone Morphogenetic Protein (BMP) Response Element (BRE) (AID 2282933). The note with it: HepG2 BMP response element reporter, Attagene transcription factor profiling; actives raise or lower the signal. The essentials: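 Read-out: reporter mRNA induction quantified by RT-PCR and capillary electrophoresis after 24 h chemical exposure of transfected HepG2 cells. Endogenous factor activity on the BMP response element; gain or loss fitted against DMSO baseline.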

The target of test [6] is Transcription factor E2F1 (Homo sapiens) (UniProt Q01094). Briefly: ATG_E2F_CIS: Attagene CIS-FACTORIAL HepG2 Assay for human E2F Transcription Factor 1 (AID 2282935). The note with it: HepG2 Attagene cis-reporter, E2F reporter RNA transcripts; actives raise or lower the signal. Summed up:
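Liver-derived HepG2 cells expressing transfected promoter-driven reporter units received test chemical for 24 hours. Signal gains or losses were fitted bidirectionally against DMSO.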

A short description of test [7]: ATG_EGR_CIS: Attagene CIS-FACTORIAL HepG2 Assay for human Early Growth Response 1 (EGR1) (AID 2282938). The note with it: HepG2 Attagene CIS-FACTORIAL EGR reporter mRNA; actives raise or lower the signal. The essentials:
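HepG2 cells transiently transfected with cis-promoter-driven multiplexed reporter transcription units; reporter mRNA measured 24 h after compound dosing by RT-PCR, 6-FAM primer extension, HpaI digestion and capillary electrophoresis. Bidirectional fit versus DMSO baseline.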

The nature of test [8]: ATG_M_19_CIS: Attagene CIS-FACTORIAL HepG2 Assay for M19 Transcription Factor (Internal Marker) (AID 2282939). The note with it: HepG2 Attagene CIS-FACTORIAL M19 internal marker reporter; actives raise or lower the signal. Summed up: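 Readout: fluorescent reporter-transcript fragments by capillary electrophoresis after RT-PCR. Human HepG2 liver cells carried transfected MRTU constructs reporting endogenous transcription-factor activity; exposure 24 h. Gain or loss of signal fitted relative to DMSO.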

Test [9] in a line: ATG_Ets_CIS: Attagene CIS-FACTORIAL HepG2 Assay for human Erythroblast Transformation Specific (ETS) (AID 2282941). The note with it: HepG2 ETS cis-reporter transcription, actives raise or lower the signal. The essentials:
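Multiplexed reporter transcript profiling: HepG2, 24 h treatment, total RNA to cDNA, PCR, 6-FAM labelling, HpaI cut, capillary electrophoresis. Gain- or loss-of-signal fitted against DMSO.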

The target in test [10] is Hepatocyte nuclear factor 3-beta (Homo sapiens) (UniProt Q9Y261). Nature of the test: ATG_FoxA2_CIS: Attagene CIS-FACTORIAL HepG2 Assay for human Forkhead box A2 (FOXA2) (AID 2282942). The note with it: HepG2 cis-reporter transcription factor activity, 24 h; actives raise or lower the signal. The essentials:
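HepG2 cells transiently transfected with multiple cis-regulated reporter transcription units, dosed for 24 h. Reporter mRNA measured by RT-PCR, 6-FAM labelling, HpaI digestion and capillary electrophoresis; bidirectional fitting against DMSO baseline.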

A short description of test [11]: ATG_FoxO_CIS: Attagene CIS-FACTORIAL HepG2 Assay for human Forkhead box O (FoxO) (AID 2282943). The note with it: HepG2 Attagene cis-reporter, FoxO element, mRNA; actives raise or lower the signal. The essentials: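 HepG2 cells transiently transfected with cis-element-driven reporter units report endogenous FoxO activity. After 24 h chemical exposure, reporter mRNA quantified by RT-PCR, fluorescent labeling, HpaI digestion and capillary electrophoresis; bidirectional fit versus DMSO.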

The nature of test [12]: ATG_GATA_CIS: Attagene CIS-FACTORIAL HepG2 Assay for human GATA Binding Protein (AID 2282944). The note with it: HepG2 GATA cis-element reporter, Attagene multiplex mRNA; actives raise or lower the signal. Summed up: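 Read-out: fluorescent reporter mRNA fragments resolved by capillary electrophoresis after RT-PCR. Human liver HepG2 cells carried transiently transfected cis-regulated reporter constructs; chemicals incubated 24 h; gain or loss of signal fitted relative to DMSO.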

Test [13] is described as follows: ATG_GLI_CIS: Attagene CIS-FACTORIAL HepG2 Assay for human Zinc Finger Protein GLI1 (AID 2282945). The note with it: HepG2, Attagene cis-factorial reporter mRNA, GLI element; actives raise or lower the signal. Summed up: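 Transiently transfected HepG2 cells report endogenous transcription factor activity via cis-element-driven reporter units. After 24 h compound exposure, reporter mRNA was measured by RT-PCR with capillary electrophoresis; bidirectional fitting against DMSO baseline.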

Test [14] is described as follows: ATG_M_06_CIS: Attagene CIS-FACTORIAL HepG2 Assay for M06 Transcription Factor (Internal Marker) (AID 2282950). The note with it: HepG2 Attagene CIS-FACTORIAL M06 internal marker reporter; actives raise or lower the signal. The essentials: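 Terse: HepG2, transient MRTU transfection (FuGene 6), 24 h dosing; total RNA, oligo(dT) RT, PCR, FAM label, HpaI cut, capillary electrophoresis; bidirectional fit vs DMSO baseline; background-control endpoint.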

A short description of test [15]: ATG_MRE_CIS: Attagene CIS-FACTORIAL HepG2 Assay for human Metal Responsive Element (MRE) (AID 2282954). The note with it: HepG2 MRE cis-reporter transcription, Attagene multiplex; actives raise or lower the signal. The essentials: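 Measured here is mRNA induction from an MRE cis-element reporter in HepG2 after 24 h, quantified by fluorescence of labelled RT-PCR products on capillary electrophoresis; gain- and loss-of-signal fits use DMSO as baseline.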

Test [16] has as its target Paired box protein Pax-6 (Homo sapiens) (UniProt P26367). Nature of the test: ATG_Pax6_CIS: Attagene CIS-FACTORIAL HepG2 Assay for human Paired Box 6 (PAX6) (AID 2282956). The note with it: HepG2 CIS-FACTORIAL PAX6 reporter transcription, RNA readout; actives raise or lower the signal. The essentials:
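Values derive from bidirectional curve fitting of reporter mRNA signal relative to DMSO. HepG2 cells bearing transfected cis-regulated MRTUs were exposed for 24 h; transcripts were read by RT-PCR and capillary electrophoresis.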

The nature of test [17]: ATG_PXRE_CIS: Attagene CIS-FACTORIAL HepG2 Assay for human Pregnane X Receptor Element (PXRE) (AID 2282957). The note with it: HepG2 Attagene CIS-FACTORIAL PXRE reporter, mRNA; actives raise or lower the signal. Summed up: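 Read-out: fluorescence of reporter-specific RT-PCR products resolved by capillary electrophoresis, fitted bidirectionally relative to DMSO. Human HepG2 liver cells carried transfected cis-promoter reporter units and were exposed to chemicals for 24 h.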

The nature of test [18]: ATG_Sox_CIS: Attagene CIS-FACTORIAL HepG2 Assay for human SRY-box transcription factor (SOX) (AID 2282960). The note with it: HepG2 Attagene cis-factorial SOX reporter, mRNA; actives raise or lower the signal. The essentials:
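HepG2 cells transiently transfected with cis-element-driven multiple reporter transcription units, dosed 24 h; reporter mRNA measured by RT-PCR, FAM labelling, HpaI digestion and capillary electrophoresis. Bidirectional fit versus DMSO baseline.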

Test [19] concerns the target Transcription factor Sp1 (Homo sapiens) (UniProt P08047). Briefly: ATG_Sp1_CIS: Attagene CIS-FACTORIAL HepG2 Assay for human Specificity Protein 1 (Sp1) (AID 2282961). The note with it: HepG2 Sp1 cis-reporter transcription, actives raise or lower the signal. Summed up: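 HepG2 cells transiently transfected with multiple reporter transcription units driven by cis-regulatory elements; Sp1-responsive reporter mRNA measured 24 h after dosing by RT-PCR and capillary electrophoresis fluorescence, fitted bidirectionally against DMSO baseline.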

Test [20] is described as follows: ATG_SREBP_CIS: Attagene CIS-FACTORIAL HepG2 Assay for human Sterol Regulatory Element Binding (SREBP) (AID 2282962). The note with it: HepG2 Attagene cis-factorial SREBP reporter, mRNA; actives raise or lower the signal. Summed up:
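Values derive from bidirectional curve fitting with DMSO as baseline. The underlying measurement is reporter mRNA from cis-element-regulated units in transiently transfected HepG2, quantified by RT-PCR and capillary electrophoresis after 24 h exposure.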

Each structure is given as a SMILES string. Activity calls are given as the source filed them. The calls were made as follows: active = hit-call score of the fitted dose curve at least 0.9, where 1 is the maximum; inactive = score below 0.9.

As a reminder, the AC50 is the midpoint of the concentration-response curve, whichever way the signal moves.

Chain of Hepatocyte nuclear factor 3-beta (Homo sapiens) (Q9Y261 whole entry, looked up): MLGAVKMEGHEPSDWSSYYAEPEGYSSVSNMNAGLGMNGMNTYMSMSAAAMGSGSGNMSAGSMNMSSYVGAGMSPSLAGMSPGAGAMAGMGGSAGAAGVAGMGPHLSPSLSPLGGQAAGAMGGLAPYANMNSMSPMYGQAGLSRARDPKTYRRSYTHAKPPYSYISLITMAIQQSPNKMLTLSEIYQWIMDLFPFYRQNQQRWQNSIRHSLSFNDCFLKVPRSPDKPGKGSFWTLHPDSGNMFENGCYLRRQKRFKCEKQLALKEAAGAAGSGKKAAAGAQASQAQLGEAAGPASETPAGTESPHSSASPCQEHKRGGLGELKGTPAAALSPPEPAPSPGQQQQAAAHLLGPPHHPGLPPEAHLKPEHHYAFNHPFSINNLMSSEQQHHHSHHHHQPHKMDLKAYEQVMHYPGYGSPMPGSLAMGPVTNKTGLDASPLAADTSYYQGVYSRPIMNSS
Chain of Transcription factor E2F1 (Homo sapiens) (Q01094 whole entry, looked up): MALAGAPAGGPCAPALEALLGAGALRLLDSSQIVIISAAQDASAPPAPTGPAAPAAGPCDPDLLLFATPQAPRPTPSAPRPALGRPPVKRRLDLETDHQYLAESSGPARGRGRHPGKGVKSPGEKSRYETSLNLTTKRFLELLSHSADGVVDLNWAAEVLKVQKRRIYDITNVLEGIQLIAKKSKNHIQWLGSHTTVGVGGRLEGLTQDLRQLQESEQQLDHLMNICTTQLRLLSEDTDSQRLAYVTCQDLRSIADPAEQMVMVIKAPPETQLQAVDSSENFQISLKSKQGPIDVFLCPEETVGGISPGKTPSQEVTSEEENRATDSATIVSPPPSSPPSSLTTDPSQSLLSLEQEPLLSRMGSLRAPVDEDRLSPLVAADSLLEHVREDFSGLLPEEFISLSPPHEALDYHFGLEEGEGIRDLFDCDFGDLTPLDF
Chain of Paired box protein Pax-6 (Homo sapiens) (P26367 whole entry, looked up): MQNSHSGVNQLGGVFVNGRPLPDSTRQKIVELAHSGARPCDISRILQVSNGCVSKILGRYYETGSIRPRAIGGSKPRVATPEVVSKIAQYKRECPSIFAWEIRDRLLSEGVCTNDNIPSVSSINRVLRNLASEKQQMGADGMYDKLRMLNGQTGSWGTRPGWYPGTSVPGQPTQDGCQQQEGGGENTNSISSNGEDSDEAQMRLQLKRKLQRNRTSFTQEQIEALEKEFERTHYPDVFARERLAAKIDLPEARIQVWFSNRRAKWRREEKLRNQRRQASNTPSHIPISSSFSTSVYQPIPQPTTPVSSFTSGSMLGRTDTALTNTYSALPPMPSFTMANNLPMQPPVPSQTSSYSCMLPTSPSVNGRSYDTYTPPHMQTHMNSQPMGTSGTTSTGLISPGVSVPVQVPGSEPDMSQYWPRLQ
Chain of Transcription factor Sp1 (Homo sapiens) (P08047 whole entry, looked up): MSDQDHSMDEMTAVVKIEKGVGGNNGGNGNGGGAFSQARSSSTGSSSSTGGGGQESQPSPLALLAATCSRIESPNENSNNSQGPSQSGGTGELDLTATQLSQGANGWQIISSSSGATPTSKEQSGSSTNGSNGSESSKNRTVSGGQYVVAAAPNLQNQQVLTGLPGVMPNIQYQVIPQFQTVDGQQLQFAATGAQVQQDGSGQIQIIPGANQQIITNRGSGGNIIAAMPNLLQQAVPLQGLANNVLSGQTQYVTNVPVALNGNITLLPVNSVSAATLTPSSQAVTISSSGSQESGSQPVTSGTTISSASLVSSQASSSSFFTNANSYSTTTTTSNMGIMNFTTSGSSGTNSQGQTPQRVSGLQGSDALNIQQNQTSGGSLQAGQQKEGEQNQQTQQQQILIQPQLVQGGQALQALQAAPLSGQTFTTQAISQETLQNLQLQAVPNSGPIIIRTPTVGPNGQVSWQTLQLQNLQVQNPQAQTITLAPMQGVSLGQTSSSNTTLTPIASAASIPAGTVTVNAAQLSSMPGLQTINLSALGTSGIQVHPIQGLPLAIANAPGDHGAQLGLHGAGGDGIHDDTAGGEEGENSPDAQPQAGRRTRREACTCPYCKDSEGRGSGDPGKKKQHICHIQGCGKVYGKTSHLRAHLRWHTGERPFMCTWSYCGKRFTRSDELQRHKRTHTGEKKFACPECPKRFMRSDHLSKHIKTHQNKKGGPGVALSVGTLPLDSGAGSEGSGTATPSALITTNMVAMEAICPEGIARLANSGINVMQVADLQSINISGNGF

Take `CC(=O)C=Cc1ccccc1`: the result in test [1], in [3], in test [6], in test [8], in test [10] and in [12] was inactive. Moreover, the molecule was called inactive in test [13], in test [14], in test [15], in test [19] and in test [20]. The AC50 in test [2] was 100 µM (active); in [4], 143 µM (active); in [5] it was 74.5 µM (active); in [7] it was 146 µM (active); in test [9] it was 100 µM (active); in test [11], 100 µM (active). The values for the AC50 in test [16], in test [17] and in test [18] were 130 µM (active), 26 µM (active) and 164 µM (active), respectively.
On to `O=C1Nc2ccc(Cl)cc2C(c2ccccc2)=NC1O` (stereo not given), for which the result in [1], in test [2], in [3], in test [4], in test [5] and in test [6] was inactive. For the same molecule, the molecule was called inactive in test [7], in test [8], in test [9], in test [10], in test [11] and in test [12]. For the same molecule, the molecule was called inactive in test [13], in [14], in test [15], in [16], in [17] and in [18]. The molecule was classed as inactive in [19] and in test [20].
For the molecule `Clc1ccc(-c2ccccc2)cc1`, the molecule was called inactive in test [1], in test [2], in test [3], in [4], in [5] and in [6]. The molecule was called inactive in test [7], in [8], in test [9], in test [10], in test [11] and in [12]. The outcome in test [13], in [14], in [15], in test [16], in [18] and in [20] was inactive. The AC50 in test [17] was 42.7 µM (active); in [19] it was 117 µM (active).
In the case of `C[N+](C)=CCl`, the call in test [1], in test [2], in test [3], in [4], in test [5] and in test [6] was inactive. In addition, the result in test [7], in test [8], in [9], in test [10], in [11] and in test [12] was inactive. The outcome in test [13], in test [14], in test [15], in test [16], in test [17] and in [18] was inactive. In addition, the outcome in test [19] and in test [20] was inactive.
Turning to `CN(C)C(=O)C(c1ccccc1)c1ccccc1`, the call in test [1], in [2], in [3], in [4], in test [5] and in test [6] was inactive. In addition, the result in [7], in test [8], in test [9], in test [10], in [11] and in test [12] was inactive. Moreover, the outcome in test [13], in [14], in test [15], in test [16], in test [18] and in test [19] was inactive. Further, in test [20], the molecule was classed as inactive. The AC50 in [17] is 9.67 µM (active).
